Source: PubChem (National Center for Advancing Translational Sciences (NCATS))
D1 antag – Antagonist of Human D 1 Dopamine Receptor: qHTS. 3.2% of 360,000 active. HEK293 TREx D1 cells, calcium flux, dopamine EC80; hits give low values. D(1A) dopamine receptor (Homo sapiens), P21728. activity change, negative = inhibition, % at 10 µM; in the data active means activity change below about -30%; further: on the % scale 0 is the no-effect control and ±100 the full control effect
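Cells carrying a force-coupled, tetracycline-inducible human D1 receptor report calcium flux. Each well gets a 10 s baseline, compound with 180 s monitoring, then an EC80 dopamine stimulus with a second 180 s kinetic read.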
D1 PAM – Potentiators of Human D1 Dopamine Receptor: qHTS | D(1A) dopamine receptor (Homo sapiens), P21728 | HEK293 TREx D1 cells, calcium flux, dopamine EC20 potentiation | potentiation, % at 10 µM | 0.036% of 360,000 active | AID 504651, 2011; in the data active means potentiation above about 30%; further: 0% is about no effect
D1 agonist – Allosteric Agonists of the Human D1 Dopamine Receptor: qHTS; D(1A) dopamine receptor (Homo sapiens), P21728; HEK293 T-REx D1 cells, calcium flux, agonist mode; activation, % at 2 µM; 1% of 360,000 active; AID 504660, 2011; in the data active means activation above about 30%; further: 0% is about no effect
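Agonism was scored from calcium flux recorded over 180 s (1 read/s) after pintool compound addition, following a 10-cycle baseline. Cells were inducible force-coupled HEK293 TREx D1, plated overnight at 30 C and loaded with no-wash calcium dye.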
D3 ag – qHTS of D3 Dopamine Receptor Agonist: qHTS. max activation, %. AID 652048, 2013. 0.58% of 410,000 active. D(3) dopamine receptor (Homo sapiens), P35462. D3R DiscoveRx beta-arrestin cells, luminescence, 90 min; in the data active means max activation above about 30%; further: 0% is about no effect
Target sequence (P35462 whole entry, looked up): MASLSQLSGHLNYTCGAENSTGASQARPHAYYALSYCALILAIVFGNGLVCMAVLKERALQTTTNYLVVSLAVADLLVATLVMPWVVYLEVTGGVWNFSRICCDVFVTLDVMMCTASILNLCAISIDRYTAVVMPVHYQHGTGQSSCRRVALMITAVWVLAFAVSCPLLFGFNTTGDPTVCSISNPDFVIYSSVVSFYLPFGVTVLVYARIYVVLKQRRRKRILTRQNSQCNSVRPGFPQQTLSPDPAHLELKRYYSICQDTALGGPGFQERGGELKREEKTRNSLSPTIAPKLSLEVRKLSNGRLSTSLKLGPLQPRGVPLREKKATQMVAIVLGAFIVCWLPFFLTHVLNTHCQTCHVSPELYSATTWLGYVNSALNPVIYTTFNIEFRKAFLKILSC
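Cells at 1500/well, incubated overnight, then treated with pinned compounds (dopamine as control) for 90 min at 37 degrees C. DiscoveRx reagent added for 30 - 60 minutes at room temperature; luminescence read.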
DRD3 antagonist – qHTS of D3 Dopamine Receptor Antagonist: qHTS; 2.5% of 360,000 active; AID 652054, 2013; D3R cells, DiscoveRx beta-arrestin luminescence, antagonist mode; hits give low values; max response, negative = inhibition, %; in the data active means max response below about -50%; inconclusive means no clear call, values can overlap the other calls; further: on the % scale 0 is the no-effect control and ±100 the full control effect
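Cells plated overnight at 1500 cells/well, then exposed to library compounds with dopamine controls for 90 minutes at 37 degrees C. DiscoveRx reagent added for 30–60 minutes at room temperature; luminescence read, quantitative HTS format.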
* = called active by the depositor. Sampled rows, rich in hits. Any-hit rate of the full collection: about 6%.

For Cc1cccc(-c2nnc(NC(=O)c3ccc(Cl)cc3)o2)c1 the results were D1 antag 0, D1 PAM 6, D1 agonist 57*, D3 ag -18 and DRD3 antagonist -97*.
Screening CSc1cccc(NC(=O)CCNC(=O)c2ccco2)c1 returned D1 antag 23, D1 PAM 1, D1 agonist 6, D3 ag -7 and DRD3 antagonist -24.
Cc1ccc(NC(=O)Cn2c(=O)n(CCCCC(=O)NCc3ccc4c(c3)OCO4)c(=O)c3ccccc32)cc1 was read as D1 antag 6, D1 PAM -1, D1 agonist 15 and D3 ag 7.
COc1ccc(NC(=O)c2cccc(OC(=S)N3CCOCC3)c2)cc1 was read as D1 antag 0, D1 PAM -1, D1 agonist 3, D3 ag 1 and DRD3 antagonist 1.
CCOC(=O)c1ccc(NC2SC(=O)N(Cc3cccc(C(=O)O)c3)C2=O)cc1 (configuration not stated) was read as D1 antag 3, D1 PAM -2, D1 agonist 0 and D3 ag 11.
Screening COCCCN(Cc1ccco1)C(=O)c1cc2c(s1)-c1ccccc1OC2 returned D1 antag -6, D1 PAM -5, D1 agonist 2 and D3 ag 6.
O=C(NNC(=O)c1cccc(O)c1)Nc1ccc([N+](=O)[O-])cc1 was read as D1 antag 2, D1 PAM 16, D1 agonist 3, D3 ag -6 and DRD3 antagonist -57*.
`CCOC(=O)C1=C(c2ccccc2)N=c2sc(=Cc3cc(OC)c(OC)c(OC)c3)c(=O)n2C1c1cccs1` (configuration not stated) gave D3 ag -5 and DRD3 antagonist -9.
`O=[N+]([O-])c1ccc(C(O)C23CN4CN(CN(C4)C2)C3)cc1` (configuration not stated) gave D1 antag -2, D1 PAM 1, D1 agonist 6, D3 ag 5 and DRD3 antagonist -69*.
`Cc1ccc2c(n1)sc1c(=O)n(-c3cccc(C(F)(F)F)c3)nnc12` gave D1 antag -8, D1 PAM -3, D1 agonist 3 and D3 ag -19.
Cc1ccc2oc(-c3ccc(Cl)cc3)c(O)c(=O)c2c1 was read as D1 antag -22, D1 PAM -2, D1 agonist 71* and D3 ag 18.
Screening O=C1CN(C(=O)c2ccc(S(=O)(=O)N3CCCCC3)cc2)C(c2ccc(F)cc2)c2cc(F)ccc2N1 (configuration not stated) returned D1 antag 11, D1 PAM 0, D1 agonist 5 and D3 ag 4.
For CC1(Oc2cccc(C#N)c2)CCN(Cc2csc3ccccc23)C1 (configuration not stated) the results were D3 ag -25 and DRD3 antagonist -81*.
For Cc1cccc(NC(=O)c2cccc(OC(=S)N3CCOCC3)c2)c1C the results were D1 antag -32*, D1 PAM -4, D1 agonist 2, D3 ag -4 and DRD3 antagonist -11.
O=C(CSc1nnc(CNC(=O)c2ccccc2)o1)NCCc1ccccc1 was read as D1 antag -2, D1 PAM -5, D1 agonist 6, D3 ag -19 and DRD3 antagonist -68*.
Screening CCOC(=O)C1CCCN(CC(=O)Nc2cc(C)cc(C)c2)C1 (configuration not stated) returned D1 antag -40*, D1 PAM -3, D1 agonist 3, D3 ag 4 and DRD3 antagonist -21.
`Cc1cc2cc(CNC(=O)Cc3ccc([N+](=O)[O-])cc3)ccc2n1C` gave D1 antag -31*, D1 PAM -14, D1 agonist 3, D3 ag -10 and DRD3 antagonist -23.
N#C/C(=C\c1cccnc1)C(=O)Nc1ccc(Cl)cc1 was read as D1 antag -31*, D1 PAM -3, D1 agonist 7, D3 ag -12 and DRD3 antagonist inconclusive.
`O=C(OCC1CCCO1)c1ccc2c(c1)N(Cc1c(F)cccc1Cl)C(=O)c1ccccc1S2(=O)=O` (configuration not stated) gave D1 antag 14, D1 PAM -6, D1 agonist 2 and D3 ag 8.
Screening Cc1ccccc1C(=O)NC1(C(F)(F)F)N=C(c2ccccc2)N(Cc2ccccc2)C1=O (configuration not stated) returned D1 antag -3, D1 PAM -2, D1 agonist 8 and D3 ag -7.
For Clc1cccc(CNCCCSc2ncccn2)c1 the results were D1 antag 21, D1 PAM -3, D1 agonist 3, D3 ag -24 and DRD3 antagonist -52*.
COc1ccc(-c2oc(=O)c3cc(OC)c(OC)cc3c2-c2ccc3c(c2)OCO3)cc1 was read as D3 ag 11 and DRD3 antagonist 13.
For Cc1ccc(C)c(OC(=O)c2cccc(S(=O)(=O)N3CCN(C)CC3)c2)c1 the results were D1 antag 0, D1 PAM 10, D1 agonist 3, D3 ag -8 and DRD3 antagonist 0.
`Cc1ccc(NC(=O)Cc2ccc(F)cc2)cc1` gave D1 antag -9, D1 PAM 2, D1 agonist -2, D3 ag -6 and DRD3 antagonist 9.
`O=C(O)c1ccc(N=Nc2c(O)ccc3ncccc23)cc1` gave D1 antag -1, D1 PAM -6, D1 agonist 1, D3 ag -8 and DRD3 antagonist -75*.
For CCCNc1nc(NCc2ccccc2OC)c2cnn(C)c2n1 the results were D1 antag -5, D1 PAM 1, D1 agonist -2 and D3 ag -11.
CCOc1ccc(-c2nc(CSCC(=O)NCc3ccc(Cl)cc3)c(C)o2)cc1 was read as D1 antag 1, D1 PAM 1, D1 agonist 11 and D3 ag 32*.
Screening Cc1ccc(S(=O)(=O)N2CCOCC2)cc1C(=O)Nc1ccccc1C(=O)O returned D1 antag -3, D1 PAM 0, D1 agonist -1 and D3 ag 26.
For CN(C)/C=N/c1sc2c(c1C#N)CC(C)(C)NC2(C)C the results were D1 antag -45*, D1 PAM -27, D1 agonist 2, D3 ag -3 and DRD3 antagonist 43.
COc1ccc(-n2c(=O)c3c4c(sc3n(Cc3ccc(C(C)(C)C)cc3)c2=O)CCC4)c(OC)c1 was read as D1 antag 0, D1 PAM 2, D1 agonist 3 and D3 ag 3.
